Bioassay records as filed in PubChem.
Most compounds without a hit are left out; they make up all but 6% or so of the library.
Chronic BCR inh – qHTS Assay to Find Inhibitors of Chronic Active B-Cell Receptor Signaling; Potency, µM (highest dose often 46.1 µM), for the others: at the highest dose activity change, negative = inhibition, most hits filed as inhibitors; 340,000 tested, 0.05% active; ABC-DLBCL IkBa-CBG/CBR reporter, luminescence ratio, 4 h; AID 493014, 2011; active = well fitted inhibition curve with a large enough effect in the signal ratio, with a control signal flat, not every such curve was filed as active; inconclusive = small, poorly fitted or top-dose-only effect, or effect the other way, or a change in a side signal; the % refers to the signal ratio;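 note: potency is the fitted concentration of half-maximal effect; plate controls were basal doxycycline-induced cells for no effect and cells given 10 µM MG132 for full effect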
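Compounds up to 46 uM were incubated four hours with TMD8 cells whose green CBG68 luciferase is fused to IkappaBalpha; red CBR luminescence normalised the signal, and concentration-effect curves were fitted to fusion, red and ratio data.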
D3 antag – qHTS of D3 Dopamine Receptor Antagonist: qHTS. D(3) dopamine receptor (Homo sapiens), P35462. D3R cells, DiscoveRx beta-arrestin luminescence, antagonist mode; hits give low values. max response, negative = inhibition, %. 360,000 tested, 2.5% active; in the data active = max response below about -50%; inconclusive = no clear call, values can overlap the other calls; note: % is set by controls: 0 for no effect and ±100 for the full control effect
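Cells plated overnight at 1500 cells/well, then exposed to library compounds with dopamine controls for 90 minutes at 37 degrees C. DiscoveRx reagent added for 30–60 minutes at room temperature; luminescence read, quantitative HTS format.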
D1 antag – Antagonist of Human D 1 Dopamine Receptor: qHTS. D(1A) dopamine receptor (Homo sapiens), P21728. HEK293 TREx D1 cells, calcium flux, dopamine EC80; hits give low values. activity change, negative = inhibition, % at 10 µM. 360,000 tested, 3.2% active. AID 504652, 2011; in the data active = activity change below about -30%; note: % is set by controls: 0 for no effect and ±100 for the full control effect
Target sequence (P21728 whole entry, looked up): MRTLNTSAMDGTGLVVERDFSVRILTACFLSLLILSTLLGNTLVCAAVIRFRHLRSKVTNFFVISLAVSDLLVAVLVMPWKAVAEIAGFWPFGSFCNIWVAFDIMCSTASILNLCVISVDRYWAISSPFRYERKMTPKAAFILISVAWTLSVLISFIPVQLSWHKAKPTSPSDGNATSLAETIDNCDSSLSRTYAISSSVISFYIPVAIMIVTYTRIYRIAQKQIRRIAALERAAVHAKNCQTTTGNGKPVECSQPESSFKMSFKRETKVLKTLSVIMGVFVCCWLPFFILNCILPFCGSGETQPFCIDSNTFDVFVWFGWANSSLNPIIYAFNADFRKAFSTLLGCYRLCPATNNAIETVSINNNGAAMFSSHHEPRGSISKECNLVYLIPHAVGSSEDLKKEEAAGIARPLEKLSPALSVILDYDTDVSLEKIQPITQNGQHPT
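Inducible Hek293 Trex D1 cells (tetracycline, overnight, 30 C). Calcium dye 30–90 min RT. Antagonist mode: EC80 dopamine added after 180 s compound read.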
D1 potentiator – Potentiators of Human D1 Dopamine Receptor: qHTS. potentiation, % at 10 µM. HEK293 TREx D1 cells, calcium flux, dopamine EC20 potentiation. 360,000 tested, 0.036% active. D(1A) dopamine receptor (Homo sapiens), P21728. AID 504651, 2011; in the data active = potentiation above about 30%; note: 0% is about no effect
DRD3 agonist – qHTS of D3 Dopamine Receptor Agonist: qHTS. D(3) dopamine receptor (Homo sapiens), P35462. D3R DiscoveRx beta-arrestin cells, luminescence, 90 min. max activation, %. 410,000 tested, 0.58% active. AID 652048, 2013; in the data active = max activation above about 30%; note: 0% is about no effect
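Agonist-mode cell screen: cells plated at 1500/well and incubated overnight at 37 °C, then exposed to library compounds for 90 min at 37 °C. Detection reagent was added for 30–60 min at room temperature, and luminescence was read.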
D1 ag – Allosteric Agonists of the Human D1 Dopamine Receptor: qHTS; HEK293 T-REx D1 cells, calcium flux, agonist mode; activation, % at 2 µM; D(1A) dopamine receptor (Homo sapiens), P21728; 360,000 tested, 1% active; in the data active = activation above about 30%; note: 0% is about no effect
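Tetracycline-induced HEK293 TREx D1 cells, force-coupled to calcium signalling, were dye-loaded with a no-wash calcium kit. Compound was pin-added after a 10 s baseline. Fluorescence was read kinetically at 1 cycle/s for 180 s, with calcium rises flagged as agonism.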
The depositor's hits bear a star; ? = inconclusive; . = not tested or not shown.

SMILES | Chronic BCR inh | D3 antag | D1 antag | D1 potentiator | DRD3 agonist | D1 ag
CC(NC(=O)CCNC(=O)c1ccco1)c1ccccc1 (configuration not stated) | 7.3% | 18.6 | -42.3* | -5.8 | -1.8 | 0.0
COCCNC(=O)C1(C)CCCN(C(=O)c2cc(C)on2)C1 (configuration not stated) | . | -21.6 | . | . | -8.2 | .
O=C(O)CC(CCc1ccccc1)OC1OC(CO)C(O)C(O)C1O (configuration not stated) | ? | -0.1 | 2.5 | -9.2 | 32.9* | 0.5
Cc1cccc(C)c1C(O)c1ncc(-c2ccccc2F)[nH]1 (configuration not stated) | . | -27.7 | . | . | -8.8 | .
CC(=O)Nc1nonc1-c1nnc(SCc2ccccc2F)n1C | . | . | -14.3 | -1.8 | 10.0 | 1.3
CCN(CC)S(=O)(=O)c1ccc(O)c(C(=O)OCC(=O)NC2CCCC2)c1 | -6.8% | 6.4 | -65.9* | -8.9 | 12.0 | -0.5
COc1cc(NC(=O)C[n+]2ccc(C(=O)c3ccccc3)cc2)cc(OC)c1 | -3.1% | -72.1* | . | . | -19.6 | .
C[C@@H]1CN([C@H](C)CO)C(=O)CCCn2nncc2CO[C@H]1CN(C)S(=O)(=O)c1ccc(Oc2ccccc2)nc1 | . | 4.3 | . | . | -4.1 | .
O=c1c2c([N+](=O)[O-])cc([N+](=O)[O-])cc2sn1-c1ccc(Br)cc1 | ? | -12.2 | -0.8 | -10.2 | 4.6 | 0.3
CC(C)(C)NC(=O)c1ccc(Sc2ccccc2)c([N+](=O)[O-])c1 | ? | -50.2* | -28.7 | -0.4 | -4.0 | 2.6
C[C@@H](CN1CCC(Cc2ccccc2)CC1)[C@@H](O)c1ccc(O)cc1 | 1.1% | -11.6 | -33.3* | -6.0 | 0.0 | 6.7
Cc1sc2c(c1C)c(=O)n(-c1ccc(Cl)cc1)c(=O)n2Cc1c(F)cccc1Cl | . | . | -0.9 | 0.7 | -0.5 | -1.7
COC(=O)c1c(C)oc2ccc(N(C(=O)c3ccncc3)S(=O)(=O)c3ccc(Br)cc3)cc12 | -28.1% | . | -36.6* | -0.4 | -13.9 | 12.0
COc1ccc(-c2nnc(SCC(=O)NCCc3ccccc3)nc2-c2ccc(OC)cc2)cc1 | 0.4% | . | -6.5 | -1.2 | 0.7 | 1.5
Cc1ccc(C(=O)NNC(=O)C2CCN(Cc3ccccc3)CC2)cc1 | 0.2% | 35.6 | 9.7 | 0.2 | 1.2 | 2.1
Cc1ccc[n+](CC(=O)Nc2cc(C(F)(F)F)ccc2Cl)c1 | -2.6% | -78.8* | 3.1 | -2.6 | -36.3 | 2.3
CC(C)(C)OC(=O)N1CCC(c2c(C(=O)N3CCN(c4ncccn4)CC3)cnn2-c2ccc(F)cc2)CC1 | . | . | 8.9 | 2.6 | 5.7 | 0.8
COc1cc(OC)cc(C(=O)NCCc2csc(-c3cccc(C)c3)n2)c1 | . | . | -12.0 | -3.6 | -10.4 | 2.2
Fc1ccc(-[n+]2nc(Nc3ccccc3)sc2-c2c3ccccc3cc3ccccc23)cc1 | -8.3% | -63.0* | -3.9 | -5.2 | -19.4 | 7.5
COc1ccc(/C=C/C(=O)c2ccc(O)cc2)cc1COc1ccc(F)cc1 | ? | ? | 7.2 | -9.1 | -20.1 | 4.8
Nc1cnccc1C(=O)O | 1.9% | -10.7 | -3.0 | 6.0 | 9.9 | 32.1*
CCCNc1nc(OCC(F)(F)F)nc(OCC(F)(F)F)n1 | -20.0% | -11.6 | -0.3 | -1.6 | 6.9 | -1.1
O=C(Nc1ccc2c(c1)OCO2)Nc1cnccn1 | 2.7% | 7.6 | -8.5 | 1.1 | 7.3 | 1.7
COC(=O)C[C@H]1C=C[C@@H](NC(=O)c2ccncc2)[C@@H](CO)O1 | . | 19.8 | . | . | 0.9 | .
CCOC(=O)/C=C/[C@H]1CCc2cccc(C)c2O1 | ? | -62.7* | . | 1.8 | 4.5 | -2.2
SMILES | Chronic BCR inh | D3 antag | D1 antag | D1 potentiator | DRD3 agonist | D1 ag
Cc1ccc(S(=O)(=O)N2CCN(Cc3nnc(-c4c(-c5ccccc5)noc4C)o3)CC2)cc1 | -2.9% | 15.2 | -41.7* | . | -7.9 | 4.4
CCc1ccc2c(c1)c(=O)c(C(=O)c1ccccc1)cn2CC(=O)Nc1ccc(C)c(Cl)c1 | . | . | 12.7 | -0.2 | -11.4 | 1.6
Cc1ccc(C(=O)NN2C(=O)/C(=C/c3cn(C)c4ccccc34)SC2=S)cc1 | 1.0% | -7.0 | 18.0 | -2.4 | -16.4 | 65.0*
CC(=O)c1cccc(NC(=S)N2CCc3ccccc32)c1 | 0.4% | 12.0 | -31.7* | 0.8 | 4.9 | 2.1
CC(C)(C)NC(=O)NC(=O)CN1CCN(S(=O)(=O)c2ccccc2)CC1 | ? | 18.5 | -3.7 | -0.8 | 1.0 | 1.4
COc1cc(SC)ccc1C(=O)OCC(=O)NC1CCCCC1 | -18.5% | -0.7 | -31.6* | 2.0 | -6.1 | 0.8
CCCCNCC1CCCO1 (configuration not stated) | -2.5% | 5.7 | -90.5* | -6.3 | 4.5 | 3.7
CC(=O)N1CCc2cc(C(=O)CN3CCN(c4ccccn4)CC3)ccc21 | ? | -3.8 | -12.9 | -12.1 | 67.9* | 4.7
COc1cccc(C(=O)Nc2cccc(OCc3cc(=O)n4cccc(C)c4n3)c2)c1 | . | . | -7.1 | 0.4 | 6.4 | 0.3
CN(C)CC(CCC(CN(C)C)C(=O)c1ccccc1)C(=O)c1ccccc1 (configuration not stated) | ? | -80.3* | 6.0 | 0.0 | -42.6 | 3.1
CCNC(=S)NNC(=O)c1cc(-c2ccc(OC)cc2)nc2ccccc12 | ? | -6.3 | -10.2 | -6.9 | 1.6 | -0.7
O=C(OCc1cc(=O)n2ccsc2n1)C1(c2ccccc2)CC1 | . | -2.4 | . | . | -0.1 | .
CC(=O)Nc1ccc(NC(=O)C2CC(=O)N(c3ccccc3Cl)C2)cc1 (configuration not stated) | 14.9% | 43.0 | -30.5* | 2.1 | 3.8 | 14.3
Cc1ccc(NC(=O)C2CCN(S(=O)(=O)c3ccc(C(C)(C)C)cc3)CC2)cc1S(=O)(=O)N1CCOCC1 | . | -22.0 | . | . | -2.8 | .
O=C(NCCN1CCN(C(=O)c2cccs2)CC1)c1cccs1 | 4.8% | -74.3* | -0.9 | -1.8 | -34.5 | 2.7
CCn1c(C)c(C)c2cc(C(=O)NCCc3ccco3)ccc21 | 8.1% | -10.7 | -12.4 | -5.3 | -8.2 | -1.0
CC1(C)[C@@H](OC(=O)CCC(=O)O)CC[C@]2(C)[C@H]3C(=O)C=C4[C@@H]5C[C@@](C)(C(=O)O)CC[C@]5(C)CC[C@@]4(C)[C@]3(C)CC[C@@H]12 | . | . | . | . | -5.0 | .
CCN(c1ccccc1)c1ncnc2c1cnn2-c1ccc(C)cc1C | 9.0% | . | -2.3 | 0.8 | 3.1 | -0.8
